Screens as filed in PubChem.
This is a sample that favours compounds with a hit; in the whole collection about 1.4% have one here.
eLon inh = inhibitors of E. coli Lon protease, primary screen, biochemical, fluorescence polarization | P0A9M0 | purified E. coli Lon protease | inhibition, % at 7.94 µM | 360,000 compounds, 0.42% hits | AID 602123, 2011; in the data active = inhibition above about 13%, passing the limit was not always enough
Bcl-xL primary = inhibitors of human Bcl-xL, primary screen, biochemical, fluorescence polarization, HTS; Bcl-2-like protein 1 (Homo sapiens), Q07817; 320,000 compounds, 0.7% hits; GST-Bcl-xL / FITC-Bim BH3 peptide fluorescence polarization; inhibition, % at 10.9 µM; AID 2129, 2009;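 active = inhibition above the mean of all tested compounds plus 3 SD, cutoff set per campaign, cut at about 30% in these data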;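 also: inhibitors lower millipolarization by displacing the labeled peptide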
MCL1 BIM primary = inhibitors of MCL1 binding to BIM-BH3, primary screen, biochemical, fluorescence polarization. inhibition, % at 10.9 µM. GST-MCL1 / FITC-Bim-BH3 fluorescence polarization. 320,000 compounds, 0.68% hits. AID 2057, 2009. Induced myeloid leukemia cell differentiation protein Mcl-1 (Homo sapiens), Q07820;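 active = inhibition above the mean inhibition of all tested compounds plus 3 SD, set per campaign, cut at about 40% in these data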;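 also: higher means more loss of mP so more displacement of Bim peptide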
Target sequence (Q07820 whole entry, looked up): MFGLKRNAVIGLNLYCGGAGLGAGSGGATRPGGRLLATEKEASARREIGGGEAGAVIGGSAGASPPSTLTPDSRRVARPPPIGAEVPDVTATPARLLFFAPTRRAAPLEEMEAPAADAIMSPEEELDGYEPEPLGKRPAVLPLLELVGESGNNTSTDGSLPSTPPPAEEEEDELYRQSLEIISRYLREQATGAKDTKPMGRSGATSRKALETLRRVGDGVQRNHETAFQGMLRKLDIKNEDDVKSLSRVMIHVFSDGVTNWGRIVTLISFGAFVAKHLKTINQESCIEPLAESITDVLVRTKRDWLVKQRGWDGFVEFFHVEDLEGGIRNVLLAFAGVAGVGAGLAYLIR
GLD-1 TGE inh = GLD-1/TGE RNA complex disruptors, primary screen, biochemical, fluorescence polarization; Female germline-specific tumor suppressor gld-1 (Caenorhabditis elegans), Q17339; purified GLD-1 + fluorescein TGE RNA; inhibition, % at 5.96 µM; 320,000 compounds, 0.44% hits; AID 2280, 2010;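 active = percent inhibition above a per-plate cutoff, the plate mean of test compounds plus 3 SD, cut at about 30% in these data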
MEX-5 binding = MEX-5 zinc finger RNA-binding disruptors – biochemical, C. elegans, fluorescence polarization, MLPCN library, primary screen | 300,000 compounds, 0.38% hits | MEX-5/FITC-TCR2 RNA binding; hits give low values | activity score (negative = inhibition of binding), % at 10 µM | AID 1832, 2009;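 active = inhibition past about -25% in most replicates, and total fluorescence under double the plate's negative control median, limit read from the data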
Each line names hits and unclear results; the compound was inactive in the other large screens.

COCCNc1c(-c2ccc(OC)cc2)nc2ccc(Cl)cn12	none
CCCS(=O)(=O)c1c(S(=O)(=O)CCC)c2c(N)cccn2c1C(=O)c1ccccc1	none
O=C1NC(Cc2ccc(O)cc2)c2nc3ccc(Cl)cc3c(=O)n2-c2cc3ccccc3cc21 (stereo unspecified)	none (no result: Bcl-xL primary, MCL1 BIM primary, GLD-1 TGE inh, MEX-5 binding)
C=CCNC(=O)CN1C(=O)CSc2ccc(S(=O)(=O)N3CCOCC3)cc21	none (no result: Bcl-xL primary, MCL1 BIM primary, GLD-1 TGE inh, MEX-5 binding)
Cc1cc(C)nc(NN2C(=O)/C(=C/c3ccccc3)SC2=S)n1	none
C(=N\NC1=Nc2cccc3cccc1c23)/c1ccccc1	GLD-1 TGE inh 32
COc1ccccc1NC(=O)/C(C#N)=C/c1cc([N+](=O)[O-])ccc1N1CCCC1	MEX-5 binding -83
COC/C=C/C1=CC2=CC(=O)C(C)(O)C(=O)C2=CO1 (stereo unspecified)	MCL1 BIM primary 64, MEX-5 binding -47 (no result: eLon inh)
COCCN1CCC(CNCc2c(C(=O)N3CCCCC3)nc3c(C)cccn23)C1 (stereo unspecified)	MEX-5 binding -49
O=C(O)c1cc(N=Nc2c(O)ccc3ccccc23)cc(C(=O)O)c1	none (no result: Bcl-xL primary, MCL1 BIM primary, GLD-1 TGE inh, MEX-5 binding)
C=CCn1c(=O)/c(=C/c2ccc(C)o2)s/c1=C(/C#N)C(=O)c1ccccc1	MEX-5 binding -27
CCN(CC)C(=O)c1ccc(Cc2cn(C)c3ccccc23)nc1	none (no result: Bcl-xL primary, MCL1 BIM primary, GLD-1 TGE inh, MEX-5 binding)
Cc1[nH][nH]c(=O)c1C(c1ccccc1[N+](=O)[O-])C(C#N)C#N (stereo unspecified)	none
Cc1ccc(S(=O)(=O)C(C#N)c2nc3ccccc3nc2N2CC(C)OC(C)C2)cc1C (stereo unspecified)	MEX-5 binding -59
COCCNC(=O)C1CCCN(Cc2cccc(C#N)c2)CC1 (stereo unspecified)	none (no result: Bcl-xL primary, MCL1 BIM primary, GLD-1 TGE inh, MEX-5 binding)
CCN(CC(=O)Nc1c(C(=O)OC)[nH]c2ccccc12)c1ccc2c(c1)OCO2	Bcl-xL primary 44
COc1ccc(C2C(C#N)=C(N)OC3=C2C(=O)CC(C)(C)C3)cc1 (stereo unspecified)	Bcl-xL primary 51
CCN1C(=O)C(CC(=O)Nc2ccc(OC)cc2)N(CCc2ccc(OC)cc2)C1=S (stereo unspecified)	none
O=C(N/N=C/c1cc(Cl)cc([N+](=O)[O-])c1O)c1ccc2c(c1)OCO2	MEX-5 binding -31
CCC(/C=N/NC(=O)C1COc2ccccc2O1)CC (stereo unspecified)	none
CNC(=O)/C(C#N)=C/c1c(N(Cc2ccccc2)Cc2ccccc2)nc2c(C)cccn2c1=O	Bcl-xL primary 154
Nc1ccccc1C(=O)Nc1cccc2ccccc12	none (no result: Bcl-xL primary, MCL1 BIM primary, GLD-1 TGE inh)
CC(C)OCC(O)CN1CCN(CCN2C(=O)c3cccc4cccc(c34)C2=O)CC1 (stereo unspecified)	MEX-5 binding -59
CN1CCN(c2nc(-c3ccccc3)nc(-c3ccccc3)c2C#N)CC1	MEX-5 binding -26
O=C(NCc1ccccc1F)C1CC(=O)N(Cc2ccco2)C1 (stereo unspecified)	none (no result: Bcl-xL primary, MCL1 BIM primary, GLD-1 TGE inh, MEX-5 binding)
CCCn1c(N)c(NCCN2CCOCC2)c(=O)[nH]c1=O	Bcl-xL primary 33, MEX-5 binding -31
Cc1noc(/C=C/N(C)C)c1S(=O)(=O)N1CCCC(C(=O)NC2CCCCC2)C1 (stereo unspecified)	none
COc1cc2c3nnc(-c4ccccc4)c-3cn(Cc3ccc(F)cc3)c2cc1OC	MEX-5 binding -34
COc1cc(/C=C/C(=O)N2CCN(C(=O)/C=C/c3cc(OC)c(OC)c(OC)c3)CC2)cc(OC)c1OC	GLD-1 TGE inh 109.1
COc1cc(OC)c2c(O)c3c(c(-c4c5c(c(O)c6c(OC)cc(OC)cc46)CO[C@@H](C)[C@H]5O)c2c1)[C@H](O)[C@H](C)OC3	MCL1 BIM primary 56, MEX-5 binding inconclusive
CC(=O)C1(C)OC(N)=C(C#N)C(c2ccccc2)C1(C#N)C#N (stereo unspecified)	Bcl-xL primary 43
COc1ccc(-c2noc(N3CCC(C(=O)N(C)c4ccccc4)CC3)n2)cc1	none
CCn1nc(C(=O)Nc2ccc(S(=O)(=O)Nc3ncccn3)cc2)c2ccccc2c1=O	none
Nc1ccc(O)c(C(=O)O)c1	Bcl-xL primary 35, MCL1 BIM primary 76 (no result: eLon inh)
